Jurkat NFkB inh: inhibitors of the PMA/ionomycin-induced NF-kB reporter in Jurkat cells; PMA/ionomycin-induced NF-kB luciferase reporter, luminescence; inhibition, % at 4 µM; hit rate 0.53% among 330,000; AID 435003; in the data active = inhibition above about 50%
Mdm2 MdmX PPI: inhibitors of human Mdm2/MdmX interaction; O15151+Q00987; SaOS-2 split-luciferase Mdm2/MdmX complementation, luminescence; inhibition, % at 8 µM; hit rate 3% among 330,000;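 active = inhibition of at least 50% at 8 µM in the primary screen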
Target sequence (O15151 whole entry, looked up): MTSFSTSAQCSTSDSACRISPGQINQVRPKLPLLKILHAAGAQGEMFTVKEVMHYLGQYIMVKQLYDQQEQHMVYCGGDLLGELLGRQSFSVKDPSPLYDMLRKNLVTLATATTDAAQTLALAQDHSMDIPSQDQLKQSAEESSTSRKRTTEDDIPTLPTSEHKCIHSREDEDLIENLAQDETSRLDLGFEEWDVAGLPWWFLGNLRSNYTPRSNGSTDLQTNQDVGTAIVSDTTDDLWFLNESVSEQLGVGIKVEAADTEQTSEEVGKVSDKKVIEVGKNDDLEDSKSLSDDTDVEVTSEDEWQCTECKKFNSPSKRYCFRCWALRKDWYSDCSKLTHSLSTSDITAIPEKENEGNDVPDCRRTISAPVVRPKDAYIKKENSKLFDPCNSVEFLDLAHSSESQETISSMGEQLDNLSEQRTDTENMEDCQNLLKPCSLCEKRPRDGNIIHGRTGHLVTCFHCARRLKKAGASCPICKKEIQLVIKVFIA
Target sequence (Q00987 whole entry, looked up): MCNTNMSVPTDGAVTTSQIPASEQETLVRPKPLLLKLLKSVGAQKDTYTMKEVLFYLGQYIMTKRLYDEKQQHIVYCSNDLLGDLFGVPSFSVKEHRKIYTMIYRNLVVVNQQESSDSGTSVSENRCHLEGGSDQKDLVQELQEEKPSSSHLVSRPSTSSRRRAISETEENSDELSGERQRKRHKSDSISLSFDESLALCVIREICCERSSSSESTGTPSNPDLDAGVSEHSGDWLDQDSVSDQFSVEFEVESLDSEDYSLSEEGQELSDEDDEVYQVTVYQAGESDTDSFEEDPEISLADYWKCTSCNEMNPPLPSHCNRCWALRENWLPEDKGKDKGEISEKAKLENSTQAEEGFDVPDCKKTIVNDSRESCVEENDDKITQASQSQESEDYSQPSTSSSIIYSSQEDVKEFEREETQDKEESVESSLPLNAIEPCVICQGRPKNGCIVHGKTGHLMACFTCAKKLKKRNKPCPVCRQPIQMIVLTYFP
697 NFkB inh: inhibitors of the PMA/ionomycin-induced NF-kB reporter in 697 B cells; 697 B-cell NF-kB luciferase reporter, 16 h; inhibition, % at 4 µM; hit rate 0.33% among 330,000; AID 435022; in the data active = inhibition above about 35%
Beta apoptosis: beta cell apoptosis inhibition | INS-1E cytokine-induced death, ATP luminescence, 48 h; percent of positive-control rescue, neutral wells zero | protection from apoptosis, % (no concentration beside the values) | hit rate 0.8% among 300,000 | AID 435005;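 active = Every replicate reaches about 75%, or at least half do and their mean reaches it too, limit read from the data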;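 also: 0% = cytokine-treated negative control wells and 100% = positive control rescue; higher means more ATP so stronger rescue from cytokine killing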
Gli-Sufu antag: Gli-Sufu pathway antagonism; Sufu-KO-LIGHT fibroblasts, Gli luciferase reporter luminescence; inhibition, % at 5 µM; hit rate 0.74% among 340,000;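 active = inhibition above about 55%, limit read from the data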;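 also: 0% = DMSO-treated cells and 100% = wells with medium but no cells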
Mdm2 MdmX conf: confirmation of human Mdm2/MdmX interaction inhibitors. shares compounds with Mdm2 MdmX PPI. Mdm2-MdmX binding, luminescent assay. inhibition, % at 8 µM. hit rate 55% among 10,000. AID 489028; in the data active = inhibition above about 40%
Full FLuc ctr: inhibits full-length luciferase, flagging false Mdm2/MdmX hits; hit rate 77% among 6,200; shares compounds with Mdm2 MdmX PPI; AID 504607; inhibition, % at 8 µM; SaOS-2 full-length luciferase counterscreen, luminescence;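 active = mean inhibition at 8 µM reaching about 37%, which flags the compound as non-specific, limit read from the data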;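 also: p53-null SaOS-2 cells with luciferase driven by a doxycycline-inducible promoter; compound on cells about two nights before reading with doxycycline added after day one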
The depositor's hits bear a star. The list is not random: actives were taken first. Their share in the collection is about 4%.

How did Cc1coc2cc3oc(=O)cc(C)c3cc12 do in these assays?
Jurkat NFkB inh: 0; Mdm2 MdmX PPI: 14; 697 NFkB inh: -6; Beta apoptosis: 1; Gli-Sufu antag: -6

How did CC1=CC(C)(C)N(S(=O)(=O)c2ccc(C)cc2)c2ccc(C)cc21 do in these assays?
Jurkat NFkB inh: 50; Mdm2 MdmX PPI: 54*; 697 NFkB inh: 12; Gli-Sufu antag: 26; Mdm2 MdmX conf: 61*; Full FLuc ctr: 108*

Results for COc1ccc(C(=O)C/C(=C\C(=O)c2ccc(C)cc2)c2ccccc2)cc1 ?
Jurkat NFkB inh: 13; Mdm2 MdmX PPI: 86*; 697 NFkB inh: -7; Beta apoptosis: inconclusive; Gli-Sufu antag: 4; Mdm2 MdmX conf: 84*; Full FLuc ctr: 24

How did COc1ccc(-c2nnc(SCC(=O)N3CCCC3)o2)c(OC)c1 do in these assays?
Jurkat NFkB inh: -27; Mdm2 MdmX PPI: -30; 697 NFkB inh: -37; Beta apoptosis: -7; Gli-Sufu antag: 3

Results for O=C(CCCc1ccccc1)NCCc1ccccc1 ?
Jurkat NFkB inh: -22; Mdm2 MdmX PPI: -18; 697 NFkB inh: -3; Beta apoptosis: -8; Gli-Sufu antag: -24

What do the screens show for `O=CNC1CCCc2c1[nH]c1ccc(Cl)cc21` (centres undefined)?
Jurkat NFkB inh: -1; Mdm2 MdmX PPI: 21; 697 NFkB inh: 0; Beta apoptosis: 7; Gli-Sufu antag: -20

Results for CC1CCCC(NS(=O)(=O)c2cccc3nsnc23)C1C (centres undefined) ?
Jurkat NFkB inh: 8; Mdm2 MdmX PPI: -25; 697 NFkB inh: -41; Beta apoptosis: -14; Gli-Sufu antag: -39

Results for CCN(CC)C(=O)[C@H]1C[C@H](CC(=O)NC/C=C(\C)CCC=C(C)C)C(=O)N2CCc3c([nH]c4cc(CCC(=O)N(C)C)ccc34)[C@]12C ?
Mdm2 MdmX PPI: 68*; 697 NFkB inh: 3; Gli-Sufu antag: 37; Mdm2 MdmX conf: 10

How did CCc1nnc(SCC(=O)Nc2ccccc2Cl)nc1CC do in these assays?
Jurkat NFkB inh: 1; Mdm2 MdmX PPI: -4; 697 NFkB inh: -9; Beta apoptosis: -2

How did C=CCn1c(SCc2nc3ccccc3c(=O)[nH]2)nc2sc3c(c2c1=O)CCCC3 do in these assays?
Jurkat NFkB inh: 1; Mdm2 MdmX PPI: 85*; 697 NFkB inh: -3; Beta apoptosis: 0; Gli-Sufu antag: 5; Mdm2 MdmX conf: 20

How did CC(C)(C)n1nnnc1C(c1ccc(C(F)(F)F)cc1)N(Cc1ccccc1)Cc1ccco1 (centres undefined) do in these assays?
Jurkat NFkB inh: 47; Mdm2 MdmX PPI: 77*; 697 NFkB inh: 13; Beta apoptosis: 117*; Gli-Sufu antag: 7; Mdm2 MdmX conf: -4

Results for COc1ccccc1N1CCN(C(=O)c2ccc(CN3CCOCC3)cc2)CC1 ?
Jurkat NFkB inh: -16; Mdm2 MdmX PPI: 8; 697 NFkB inh: -20; Beta apoptosis: -5; Gli-Sufu antag: 8

What do the screens show for `Cc1nc(SCC(=O)NC2CCS(=O)(=O)C2)c(C#N)c(C)c1C` (centres undefined)?
Jurkat NFkB inh: 4; Mdm2 MdmX PPI: 12; 697 NFkB inh: 17; Beta apoptosis: -1; Gli-Sufu antag: 1

How did Nc1nc(-c2cc(-c3ccccc3)no2)cs1 do in these assays?
Jurkat NFkB inh: -92; Mdm2 MdmX PPI: -226; 697 NFkB inh: -198; Gli-Sufu antag: -84

Results for CCCn1c(N)c(C(=O)COC(=O)CCNS(=O)(=O)c2ccccc2F)c(=O)[nH]c1=O ?
Jurkat NFkB inh: -10; Mdm2 MdmX PPI: 2; 697 NFkB inh: 17; Beta apoptosis: -4; Gli-Sufu antag: -16

Results for Cc1cccc([C@@H]2[C@@H]3C(=O)N(Cc4ccccc4)C(=O)[C@@H]3[C@]3(C)C(=O)N(c4ccc(C(F)(F)F)cc4)C(=O)N23)c1 ?
Jurkat NFkB inh: -7; Mdm2 MdmX PPI: 84*; 697 NFkB inh: 7; Beta apoptosis: 9; Gli-Sufu antag: 0; Mdm2 MdmX conf: 74*; Full FLuc ctr: 33

What do the screens show for `CCOc1ccc(C(=O)Nc2cc(-c3nc4ccccc4[nH]3)ccc2Cl)cc1[N+](=O)[O-]`?
Jurkat NFkB inh: -4; Mdm2 MdmX PPI: 93*; 697 NFkB inh: -32; Beta apoptosis: 10; Gli-Sufu antag: 14; Mdm2 MdmX conf: 23

What do the screens show for `CC(=O)Nc1ccc(NC(=O)CSc2nc(C)nc3sc(C)c(C)c23)cc1`?
Jurkat NFkB inh: 7; Mdm2 MdmX PPI: 8; 697 NFkB inh: 0; Beta apoptosis: 9; Gli-Sufu antag: 5

What do the screens show for `CCN(CC)S(=O)(=O)c1cccc(-n2c(O)c(C=Nc3ccccc3C(=O)O)c3ccccc3c2=O)c1`?
Jurkat NFkB inh: 39; Mdm2 MdmX PPI: 67*; 697 NFkB inh: 27; Beta apoptosis: -16; Gli-Sufu antag: -6; Mdm2 MdmX conf: 68*; Full FLuc ctr: 37*

Results for CCCS(=O)(=O)c1nc(S(=O)(=O)c2ccc(C)cc2)c(N2CCN(C)CC2)s1 ?
Jurkat NFkB inh: 24; Mdm2 MdmX PPI: 18; 697 NFkB inh: 5; Beta apoptosis: -7; Gli-Sufu antag: 16

Results for O=C(CCN1C(=O)/C(=C/c2cccs2)SC1=S)N1CCCCC1 ?
Jurkat NFkB inh: -30; Mdm2 MdmX PPI: 68*; 697 NFkB inh: -23; Beta apoptosis: -8; Gli-Sufu antag: 18; Mdm2 MdmX conf: 52*; Full FLuc ctr: 45*

Results for COc1ccc2oc(C(=O)Nc3nc(-c4ccccn4)cs3)c(C)c2c1 ?
Jurkat NFkB inh: -14; Mdm2 MdmX PPI: 60*; 697 NFkB inh: -11; Beta apoptosis: 12; Gli-Sufu antag: -13; Mdm2 MdmX conf: 59*; Full FLuc ctr: 69*

How did O=C1/C(=C\c2c(NCCOCCO)nc3ccccn3c2=O)SC(=S)N1Cc1ccco1 do in these assays?
Jurkat NFkB inh: -4; Mdm2 MdmX PPI: 54*; 697 NFkB inh: -2; Gli-Sufu antag: 32; Mdm2 MdmX conf: 28

Results for CC(=O)Nc1ccc(NC(=O)CN(c2ccc(C34CC5CC(CC(C5)C3)C4)cc2)S(C)(=O)=O)cc1 ?
Jurkat NFkB inh: 23; Mdm2 MdmX PPI: 56*; 697 NFkB inh: -41; Beta apoptosis: 13; Gli-Sufu antag: -10; Mdm2 MdmX conf: 29

What do the screens show for `COCCNc1nnc(SC(C)C(=O)Nc2c(C)n(C)n(-c3ccccc3)c2=O)s1` (centres undefined)?
Jurkat NFkB inh: 15; Mdm2 MdmX PPI: 35; 697 NFkB inh: -3; Beta apoptosis: -5; Gli-Sufu antag: -11

Results for CN(C(=O)CSc1nc(N)cc(N)n1)C1CCS(=O)(=O)C1 (centres undefined) ?
Jurkat NFkB inh: 9; Mdm2 MdmX PPI: 3; 697 NFkB inh: 3; Beta apoptosis: 0; Gli-Sufu antag: 17

Results for Cc1cc(C)nc(NC(N)=NCCc2c[nH]c3ccccc23)n1 ?
Jurkat NFkB inh: 4; Mdm2 MdmX PPI: 72*; 697 NFkB inh: -11; Beta apoptosis: -3; Gli-Sufu antag: 12; Mdm2 MdmX conf: 52*; Full FLuc ctr: 54*

Screens deposited in PubChem BioAssay by several laboratories.
